26 molecules from PubChem BioAssay (NCATS) can be followed below.

The target in assay [1] is Aldehyde dehydrogenase, mitochondrial (Homo sapiens) (UniProt P05091). Put plainly: qHTS for Inhibitors of the Aldehyde Dehydrogenase Family (ALDH2) Primary screen (AID 2061308). Further: nearly all actives have a fitted effect of over 55% in size. On the technique in general: In qHTS, concentration-response curves come from the screen itself.
For assay [2], the target named is Retinaldehyde dehydrogenase 3 (Homo sapiens) (UniProt P47895). Put plainly: qHTS for Inhibitors of the Aldehyde Dehydrogenase Family (ALDH1A3) Primary screen (AID 2061315).

Structures are written as SMILES. Records with an inconclusive call do not appear. A call without a number means that no potency is given here. The source made the active and inactive calls. The call rests on the fitted dose curve; in most records, active means well fitted curve in the direction sought with a large enough effect; inconclusive means small, poorly fitted or top-dose-only effect, or another doubt; inactive means no such curve, though single readings can be large; an effect the other way counts as inactive or inconclusive.

Turning to `N#Cc1nc(Nc2cc(F)cc(Cl)c2)nc(NC2CCCC2)n1`, the Potency entry in assay [1] and in assay [2] was “inactive” in each case.

Regarding `N#Cc1nc(NCCCO)nc(Nc2ccccc2)n1`, the Potency entry in assay [1] and in assay [2] was “inactive” throughout.

Regarding `CCCn1c(C)nc2c(NC3CCN(Cc4ccccc4)CC3)nc(C)nc21`, the Potency result in assay [1] and in assay [2] was “inactive” throughout.

As for `Cc1cc(C)nc(NC(=S)N2CCN(c3ccc(Cl)c(Cl)c3Cl)CC2)c1`, the Potency entry in assay [1] and in assay [2] was “inactive” throughout.

On to `N#Cc1nc(Nc2cc(F)cc(F)c2)nc(Nc2cc(F)cc(F)c2)n1`, for which the Potency result in assay [1] and in assay [2] was “inactive” each time.

As for `Cc1cnc(N2CCC(C(N)=O)CC2)nc1-c1cccc(N(C)C)c1`, the Potency entry in assay [1] and in assay [2] was “inactive” each time.

For the molecule `O=C1c2ccccc2C(=O)N1c1cccnc1`, the Potency result in assay [1] and in assay [2] was “inactive” each time.

As for `Cc1cc(C)nc(NC(=S)N2CCN(c3ccc4nncn4c3)CC2)c1`, the Potency result in assay [1] and in assay [2] was “inactive” throughout.

On to `CCOC(=O)C1CCN(C(=O)C(C)(C)NC(=O)Nc2ccc([N+](=O)[O-])cc2)CC1`, for which the Potency result in assay [1] and in assay [2] was “inactive” throughout.

Regarding `Cc1ccc(C)c(SC2=CS(=O)(=O)c3ccccc32)c1`, the Potency result in assay [1] and in assay [2] was “inactive” in each case.

`CC(C)(C)c1ccc(-n2cnc3cc(C(=O)N4CCCCC4)ccc32)cc1`: the Potency result in assay [1] and in assay [2] was “inactive” throughout.

Consider `Cc1ccc(N2CCC(CNc3nc(-c4ccccc4C(C)C)ncc3C)CC2)cn1`, for which the Potency result in assay [1] and in assay [2] was “inactive” in each case.

Consider `COc1cccc(CNc2ccc(S(=O)(=O)Nc3ccccc3)cc2)c1O`, for which the Potency entry in assay [1] and in assay [2] was “inactive” in each case.

As to `CCC[C@@H]1C[C@@H](C(=O)N[C@H](C(C)Cl)[C@H]2O[C@H](SC)[C@H](O)[C@@H](O)[C@H]2O)N(C)C1` (some centres not stated), the Potency entry in assay [1] and in assay [2] was “inactive” each time.

Consider `COc1ccc(C2c3c(n(CCc4ccccc4)cnc3=N)Oc3ccc4ccccc4c32)cc1OC` (configuration not stated), for which the Potency result in assay [1] and in assay [2] was “inactive” in each case.

As to `COc1ccc(OC)c(C2=Nn3c(nnc3-c3ccccc3OC)SC2)c1`, the Potency result in assay [1] and in assay [2] was “inactive” throughout.

For the molecule `COc1cnccc1-c1nc(Nc2ccc(F)c(F)c2)c2ccccc2n1`, the Potency entry in assay [1] and in assay [2] was “inactive” in each case.

For the molecule `O=C(c1ccc2c(c1)ncn2-c1cccc(Cl)c1)N1CCCCC1`, the Potency result in assay [1] and in assay [2] was “inactive” each time.

On to `Cc1ccc(-c2cc(C(=O)O)c3cccc(C)c3n2)cc1C`, for which the Potency entry in assay [1] and in assay [2] was “inactive” in each case.

Take `NC(=O)C1CCN(c2nc(-c3ccccc3F)cs2)CC1`: the Potency result in assay [1] and in assay [2] was “inactive” throughout.

Consider `CC1=C(C(=O)Nc2nc3ccccc3s2)C2(CCCC2)N=C(Nc2nc3ccccc3o2)N1`, for which the Potency result in assay [1] and in assay [2] was “inactive” in each case.

`O=S(=O)(c1ccc2c(c1)OCCO2)N1CCN(S(=O)(=O)c2ccccc2OC(F)(F)F)CC1`: the Potency entry in assay [1] and in assay [2] was “inactive” throughout.

As for `COC(=O)c1cccc(-c2noc(-c3ccccc3F)n2)c1`, the Potency result in assay [1] and in assay [2] was “inactive” each time.

On to `O=[S+]([O-])(Nc1ccc(N2CCNCC2)cc1)c1ccc(NCc2cccc(Cl)c2O)cc1`, for which the Potency entry in assay [1] and in assay [2] was “inactive” throughout.

In the case of `C=C[C@H]1CN2CC[C@H]1C[C@@H]2C(O)c1ccnc2ccc(OC)cc12` (some centres not stated), the Potency result in assay [1] and in assay [2] was “inactive” in each case.

For `CC1=C(C(=O)Nc2ccccc2C)C(c2ccccc2Br)N=C(Nc2nc3ccccc3o2)N1` (configuration not stated), the Potency entry in assay [1] and in assay [2] was “inactive” each time.
